Measured values as given in PubChem BioAssay AID2158 (National Center for Advancing Translational Sciences (NCATS), 2009).
Values joined by “and” are separate entries in the source; they are usually repeats but may differ in a detail not shown here. Identical values can stand only once. Results filed as inconclusive are left out. Values without a mark were called inactive. Active and inactive are the calls of the source. The call rests on the fitted dose curve; in most records, active means well fitted inhibition curve with a large enough effect; inconclusive means small, poorly fitted or top-dose-only effect; inactive means no such curve, though single readings can be large or run the other way.
Further: nearly all actives have a fitted effect of over 40% in size.
Potency means the concentration at half of the fitted maximal effect.
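Wherever activity change, negative = inhibition is given: plate controls were uninhibited enzyme control for no effect and buffer wells lacking enzyme for full effect.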

These molecules were tested against Cruzipain (Trypanosoma cruzi) (UniProt P25779) (assay: Confirmation qHTS Assay for Inhibitors of Cruzain). Settings: purified cruzain, Z-FR-AMC fluorescence, 0.01% Triton.
Chain of Cruzipain (Trypanosoma cruzi) (P25779 123-467 limits assumed): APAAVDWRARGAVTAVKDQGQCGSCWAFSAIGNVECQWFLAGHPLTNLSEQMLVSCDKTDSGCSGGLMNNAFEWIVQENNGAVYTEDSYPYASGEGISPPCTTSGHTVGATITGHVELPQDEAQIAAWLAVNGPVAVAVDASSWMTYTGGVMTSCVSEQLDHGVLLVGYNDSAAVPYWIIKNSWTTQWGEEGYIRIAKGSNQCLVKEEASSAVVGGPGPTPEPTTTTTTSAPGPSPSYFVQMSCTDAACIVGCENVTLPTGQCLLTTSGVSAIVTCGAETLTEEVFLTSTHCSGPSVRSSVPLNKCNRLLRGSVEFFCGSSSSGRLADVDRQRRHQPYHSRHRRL
Outline: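 Reaction progress from the 60 s rise in AMC fluorescence (ex 360, em 450 nm) after adding 2 uM Z-FR-AMC. Before this, 1.5 nM cruzain sat 15 min at room temperature with compound in pH 5.5 acetate buffer with 5 mM DTT and 0.01% Triton X-100.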
Work on `Cc1oc(=O)c(NC(=O)c2ccccc2)cc1C(=O)c1ccccc1` yielded an activity change, negative = inhibition of -5.13%.
In the case of `C/C(CC(=O)Nc1cc(Cl)ccc1Cl)=N\NC(N)=S`, the Potency is reported as 1.12 µM (active).
With `N#Cc1nc(Nc2ccccc2)nc(NC2CCCCC2)n1` the Potency was 1.41 µM (active).
For `CCc1ccc(OCCCn2c(CCNC(=O)C3CCCCC3)nc3ccccc32)cc1`, the Potency was 1.41 µM (active).
For `CCCCC(OC(=O)CNC(=O)c1ccccc1)C(=O)Nc1cc(C(F)(F)F)ccc1Cl` (stereo not drawn), the Potency was 8.91 µM (active).
For `CN(C)c1ccc(-c2nn3c(-c4cc(-c5ccccc5)n[nH]4)nnc3s2)cc1`, the activity change, negative = inhibition was -5.13%.
`O=C(/C=C/c1ccc2c(c1)OCO2)Nc1ccc(-n2nncc2-c2ccccc2)cc1` was tested, and the Potency was 2.51 µM (active).
For `CCCN(CCC)c1nc(N)nc(C#N)n1`, the Potency was 2.51 µM (active).
In the case of `N#Cc1nc(Nc2ccc3ccccc3c2)nc(NC2CCCC2)n1`, the Potency is reported as 1.26 µM (active).
`CCc1ccc2[nH]c(=O)c(CN(Cc3ccccc3)Cc3nnnn3Cc3ccccc3)cc2c1` gave an activity change, negative = inhibition of -20%.
Work on `COc1cccc(CN2C(=O)c3ccccc3Sc3ccc(C(=O)NCCc4ccc(Cl)cc4)cc32)c1` yielded an activity change, negative = inhibition of 5.18%.
`N#Cc1c(-c2ccccc2)cc(-c2ccco2)c(C#N)c1N` was tested, and the activity change, negative = inhibition was -11%.
For `O=C(NCc1nnc(-c2cc3ccccc3[nH]2)s1)c1ccccc1`, the activity change, negative = inhibition was 1%.
In the case of `O=C(CNC(=O)C1CCCCC1)OC(C(=O)c1ccccc1)c1ccccc1` (stereo not drawn), the Potency is reported as 1.26 µM (active).
`O=C(CNC(=O)C1CCCCC1)OCC(=O)c1ccc(-c2ccccc2)cc1` was tested, and the Potency was 1.58 µM (active).
`Clc1ccc(-c2nn3c(-c4cc(-c5ccccc5)n[nH]4)nnc3s2)cc1` gave an activity change, negative = inhibition of -13.4%.
With `COc1ccc(NC(=O)C(OC(=O)CNC(=O)c2ccccc2)c2ccccc2)cc1F` (stereo not drawn) the Potency was 11.2 µM (active).
With `CC(C)(C)OC(=O)Cc1nnc(C(C(=O)OCc2ccccc2)c2ccccc2)s1` (stereo not drawn) the activity change, negative = inhibition was -12.2%.
With `N#Cc1nc(Nc2cccc(Cl)c2)c2ncn(C3CCCC3)c2n1` the Potency was 0.0501 µM (active).
Molecule `O=C(Cn1c2ccccc2c(=O)c2ccccc21)Nc1cccc(F)c1` has an activity change, negative = inhibition of -8.37%.
For `O=C(COC(=O)CNC(=O)c1ccccc1Cl)Nc1ccccc1Cl`, the Potency was 3.55 µM (active).
For `Clc1ccc2[nH]c3c(NCCCN4CCOCC4)ncnc3c2c1`, the Potency was 12.6 µM (active).
For `O=C(CNC(=O)c1ccccc1)OC(CCc1ccccc1)C(=O)Nc1cc(C(F)(F)F)ccc1Cl` (stereo not drawn), the Potency was 7.94 µM (active).
In the case of `Cc1ccc2[nH]c(=O)c(CN(CCCO)Cc3nnnn3Cc3ccco3)cc2c1`, the activity change, negative = inhibition is reported as -4.63%.
For `Cc1cccc(C(=O)NC2CCN(C#N)CC2)c1`, the activity change, negative = inhibition was -3.52% and 7.39%.
`CNc1oc(Cc2ccccc2)nc1S(=O)(=O)c1ccc(Cl)cc1` was tested, and the Potency was 25.1 µM (active).
`O=C(NCCCc1nc2ccccc2n1CCCCOc1ccccc1)C1CCCCC1` was tested, and the activity change, negative = inhibition was -23.8%.
For `O=C(NNC(=O)c1nc2ccccc2[nH]1)OCc1ccccc1`, the activity change, negative = inhibition was -7.65%.
`CNC(=O)c1ccc2nc(-c3cccc(C)c3)c(-c3cccc(C)c3)nc2c1` was tested, and the activity change, negative = inhibition was -24.1%.
In the case of `CC(C)(C)OC(=O)NCc1nnc(-c2cc3ccccc3[nH]2)o1`, the activity change, negative = inhibition is reported as 0.21%.
For `COC(=O)Sc1nc(N2CCOCC2)c2c(c1C#N)CC(C)(C)OC2`, the Potency was 14.1 µM (active).
`COc1ccc(OCCCn2c(CCNC(=O)C3CCCCC3)nc3ccccc32)cc1` was tested, and the Potency was 1.41 µM (active).
For `Cc1ccc(COc2ccc3oc(-c4ccccc4)c(C(=O)O)c3c2)cc1`, the activity change, negative = inhibition was -34.5%.
In the case of `CCCCNC(=O)Cn1c(SCc2ccccc2C)nc2ccncc21`, the activity change, negative = inhibition is reported as -24.9%.
In the case of `N#Cc1nc(NCC2CC2)nc(Nc2ccccc2)n1`, the Potency is reported as 0.891 µM (active).
For `COc1nc(C#N)nc(N(C)C)n1`, the Potency was 6.31 µM (active) and 7.94 µM (active).
For `COc1ccc(/C=C/C(=O)Nc2ccc(-n3nncc3-c3ccccc3)cc2)cc1OC`, the Potency was 14.1 µM (active).
`Cc1ccccc1OCC(=O)NCC(=O)OC(c1ccccc1)c1ccccc1` showed an activity change, negative = inhibition of -14.6%.
